These results are taken from PubChem BioAssay AID686978 (National Center for Advancing Translational Sciences (NCATS), 2013).

Structures are written as SMILES. Screen size: about 420,000 compounds; about 64,000 (15%) were called active. Roughly 27% stayed inconclusive and do not appear here. These entries were drawn from the full list. Unmarked numbers belong to inactive results. Calls follow the shape of the dose curve; as a rule, active = well fitted inhibition curve with a large enough effect; inconclusive = small, poorly fitted or top-dose-only effect; inactive = flat fitted curve, though single readings scatter.
% is scaled to controls: 0 for no effect and ±100 for the full control effect; potency is read from the fitted curve at half-maximal effect.

The nature of this experiment: qHTS for Inhibitors of human tyrosyl-DNA phosphodiesterase 1 (TDP1): qHTS in cells in absence of CPT. Also: nearly all actives have a fitted effect of over 55% in size. The note with it: DT40 Tdp1-/- hTDP1 cells, no CPT, ATP luminescence, 48 h; activity change, negative = growth inhibition: at 46.2 µM (top of the series). The gist of the method:
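Seeded 400 DT40-hTDP1 cells/well (vehicle DMSO, no 20 nM CPT); pinned compounds; ≥48 hr at 37 °C; CellTiter-Glo luminescence as viability measure.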
As for `COc1cccc(C2=CC(=O)C[C@H](c3ccc(F)cc3)C2)c1OC`, the “activity change, negative = growth inhibition” value is -29.4%.
As for `CCOc1ccc2c(=O)c(-c3ccc4c(c3)OCCCO4)c(C)oc2c1`, the Potency was 13 µM (active).
With `CC(=O)CCC(=O)c1ccc2ccccc2c1`, the “activity change, negative = growth inhibition” value was -2.51%.
The same measure, in the same setting: with `O=c1c2ccccc2nc(CSc2nnnn2-c2ccccc2)n1-c1ccccc1` the figure was -16.9%.
With `CCC(=O)NNc1cc(=O)c2c(=O)n(C)c(=O)n(C)c2[nH]1`, the “activity change, negative = growth inhibition” value is -2.61%.
Regarding `CCCCCNC(=O)C(c1ccc(OC)cc1)n1c(=O)c(-c2ccccc2)nc2ccccc21` (stereo unspecified), the Potency was 20.6 µM (active).
On the same count and under the same terms, to `Cc1ccc(-n2nc(N)c3c(=O)oc(N(C)C)nc32)cc1` belongs “inactive”.
`Nc1ccc(C(=O)OCC(=O)NC2CCS(=O)(=O)C2)cc1[N+](=O)[O-]` (stereo unspecified): the “activity change, negative = growth inhibition” value is 33.8%.
On the same count and under the same terms, with `COc1cccc2cc(C(=O)N3CCN(C(=O)c4ccccc4)CC3)c(=O)oc12` the figure was 4.28%.
Consider `CN(C)C(=O)CSc1n[nH]c(-c2ccco2)n1`, for which the “activity change, negative = growth inhibition” value was 2.59%.
In the case of `COc1cccc(NC(=O)CN(C)C(=O)c2cc(C3CC3)nn2-c2ccccc2)c1`, the “activity change, negative = growth inhibition” value was -5.3%.
Consider `CC(=O)NCCC(=O)Nc1nc(C)c(Cc2ccc3c(c2)OCO3)s1`, for which the “activity change, negative = growth inhibition” value was -21.1%.
Still for that read-out and setting: with `COc1cc(C(=O)Nc2ccc(OCc3cc(=O)n4cc(C)sc4n3)cc2)cc(OC)c1OC` the figure was -12.9%.
In the case of `CCCCCCCC1(C)NC(=O)N(CC(=O)Nc2cc(C)on2)C1=O` (stereo unspecified), the “activity change, negative = growth inhibition” value is -2.67%.
In the case of `CN1CCN(C2(CNC(=O)COc3ccc(C(C)(C)C)cc3)CCCCC2)CC1`, the Potency was 18.4 µM (active).
As for `Cc1ccc(Cn2c(C)c3cnn(CC(=O)NCCN4CCOCC4)c(=O)c3c2C)cc1`, the “activity change, negative = growth inhibition” value was -3.15%.
Still for that read-out and setting: with `CC(C)COC(=O)c1ccc(NC(=O)C2C3C=CC(C3)C2C(=O)O)cc1` (stereo unspecified) the figure was -23%.
With `N#Cc1ccc(C(=O)Nc2cccc3cccnc23)c(F)c1`, the “activity change, negative = growth inhibition” value was 12.3%.
The same measure, in the same setting: to `N#Cc1cccc(NC(=O)CN2CCCCCC2)c1` belongs 11.8%.
In the case of `Cc1ccc(CN2CCN(c3ccccc3Cl)CC2)o1`, the “activity change, negative = growth inhibition” value is -19.5%.
Still for that read-out and setting: with `Cc1cc(C)cc(NC(=O)CN2C(=O)c3ccccc3C2=O)c1` the figure was -10.3%; with `Cc1ccc(C2NC(=S)NC3=C2N2CCC3CC2)cc1` (stereo unspecified), 2.29%; with `CCOC(=O)c1cc(-c2ccc(F)cc2)n(CC(=O)NCc2ccccn2)c1C`, -1.43%.
As to `CC(C)C(NS(=O)(=O)c1cccs1)C(=O)Nc1nc(C(C)(C)C)cs1` (stereo unspecified), the Potency was 23.1 µM (active).
Consider `Cc1cccc(Nc2cc(C)nc(-n3nc(C)cc3C)n2)c1`, for which the Potency is 3.26 µM (active).
As for `Cc1cc(C(=O)COC(=O)CNC(=O)c2ccc(F)cc2)c(C)n1Cc1ccco1`, the “activity change, negative = growth inhibition” value was -3.47%.
As for `CC(C)CC1C(=O)N(Cc2cn(Cc3ccco3)nn2)CCS(=O)(=O)N1Cc1ccc(-c2ccc(Cl)c(Cl)c2)cc1` (stereo unspecified), the Potency was 20.6 µM (active).
`CSCCC(=O)N1CCCC(CNC(=O)c2ccccc2Cl)C1` (stereo unspecified): the “activity change, negative = growth inhibition” value is -18.6%.
On the same count and under the same terms, with `O=C(c1ccc(Cl)cc1)c1cnc(Nc2ccccc2)s1` the figure was -8.04%; with `COc1ccccc1-c1nnc(-c2ccc(F)cc2)o1`, -26.4%; with `COc1ccc(S(=O)(=O)N2CCN(C)CC2)c(C)c1`, 10.5%.
The same measure, in the same setting: to `CCn1c(N)c(Br)c(=O)[nH]c1=O` belongs 0.126%.
Same read-out and setting: with `NS(=O)(=O)c1ccc(NC(=O)CSc2nnc3c(n2)[nH]c2ccccc23)cc1` the figure was -0.0777%.
Consider `COc1cc(NC(=O)CSC(=S)N2CCCC2)c(OC)cc1Cl`, for which the Potency is 14.6 µM (active).
On to `CC(=O)Nc1cccc(/C(C)=N/NC(=O)c2c(-c3ccccc3Cl)noc2C)c1`, for which the Potency was 13 µM (active).
As to `Cc1cc(OC(=O)c2ccccc2)c([N+](=O)[O-])c(=O)[nH]1`, the “activity change, negative = growth inhibition” value is 17.1%.
Same read-out and setting: to `CCCC(=O)N(CCN1CCOCC1)c1nc2ccc(OCC)cc2s1` belongs -20%; to `Cc1cccc(S(=O)(=O)N(C)C[C@@H]2OCc3cnnn3CCCC(=O)N([C@H](C)CO)C[C@@H]2C)c1`, -24.7%.
For `COc1ccc(-c2nonc2NC(=O)c2oc3ccc(F)cc3c2C)cc1OC`, the “activity change, negative = growth inhibition” value is -19.1%.
As for `Cc1ccc(C)c(S(=O)(=O)N2CCCOC2CNC(=O)C(=O)NC2CCCCC2)c1` (stereo unspecified), the “activity change, negative = growth inhibition” value was -23%.
As to `Cc1ccc(C(=O)NC(=S)Nc2ccc(N3CCOCC3)cc2)cc1`, the Potency is 29.1 µM (active).
For `CN(C(=O)CC1C(=O)NCCN1Cc1ccc(F)cc1Cl)C1CCCCC1` (stereo unspecified), the “activity change, negative = growth inhibition” value is 0.124%.
For `O=C(OCCO)c1cc(Cl)c(C(=O)OCCO)cc1Cl`, the “activity change, negative = growth inhibition” value is -2.72%.
Same read-out and setting: to `Cc1ccccc1NC(=O)c1cc(S(=O)(=O)N2CCOCC2)cs1` belongs -11.8%.
For `COc1ccc2[nH]cc(CCNc3ncnc4ccc(-c5ccc(C(=O)N(C)C)cc5)cc34)c2c1`, the Potency is 9.2 µM (active).
Consider `CNC[C@H](CC1CCCCC1)NC[C@H](NCCC1CCCC1)[C@H](C)O`, for which the Potency was 20.6 µM (active).
In the case of `COCCOC(=O)C1=C(C)NC(=O)NC1c1cc2c(cc1Br)OCO2` (stereo unspecified), the “activity change, negative = growth inhibition” value was -5.22%.
Same read-out and setting: to `Cc1c(C(=O)N(C)CCc2cnn(C)c2)oc2c(F)cccc12` belongs 4.26%; to `Cn1nc(C(F)(F)F)c2cc(NC(=O)OCC(C)(C)C)sc21`, -12.7%; to `COc1ccc(N=C(C)c2sc3ccccc3c2O)cc1`, 0.494%.
Still for that read-out and setting: with `Cc1cccc(NC(=O)CN2C(=O)CNC2=O)c1` the figure was -8.76%.
